Measured values from PubChem BioAssay (EPA / NIEHS).
Several values for one entry are separate records, joined by “and”; a condition that tells them apart may be missing. Equal entries are not always repeated. Inconclusive results are not listed. More than one record can exist for a structure, and the calls need not agree. Activity calls are given as the source filed them. The calls were made as follows: active = hit-call score of the fitted dose curve at least 0.9, where 1 is the maximum; inconclusive = response in the unintended direction; inactive = score below 0.9.

Legend:
[1] = target: Luciferin 4-monooxygenase (Photinus pyralis) (UniProt P08659); experiment: CCTE_Simmons_QuantiLum_inhib_2: CCTE's Firefly Luciferase Inhibition Assay, Simmons Lab (AID 2283767);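 as to AC50: potency for inhibitors that lower luciferase luminescence relative to DMSO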
Outline: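 Cell-free recombinant firefly luciferase (5 ng/well) in 200mM potassium phosphate with 1 mg/ml BSA, 30 min at 37C with 8 concentrations from 5 nM to 87.5 uM [final], 0.5% DMSO. Luminescence read after D-luciferin (150uM)/dATP (147uM) reagent injection, pH 7.8; triplicates.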

[2] = test system: zebrafish Estrogen Receptor (ESR2B), gene 317733; experiment: ATG_zfER2b_XSP1: Attagene TRANS-FACTORIAL Multi-Species (XSP1) HepG2 Assay for zebrafish Estrogen Receptor (ESR2B) (AID 2283773)
Outline: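 Gain-of-signal endpoint relative to DMSO: reporter transcript levels quantified by RT-PCR and capillary electrophoresis after 24 h compound exposure of HepG2 cells expressing a zebrafish ER2b-Gal4 chimera.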

[3] = test system: frog Estrogen Receptor (ESR2), gene 100174814; experiment: ATG_frER2_XSP1: Attagene TRANS-FACTORIAL Multi-Species (XSP1) HepG2 Assay for frog Estrogen Receptor (ESR2) (AID 2283774)
Outline: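 Transactivation of an exogenous receptor-Gal4 fusion is tracked in transfected HepG2 cells via induced reporter transcript levels. After 24 h treatment, RT-PCR with capillary electrophoresis quantifies signal gain over DMSO.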

[4] = ACEA_AR_antagonist_AUC_viability: ACEA Biosciences xCELLigence Real-Time Cell Analysis on Androgen Receptor Antagonism for Viability (AID 2283776);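 also: 22Rv1 human prostate cancer cells growing on impedance electrode plates; hits lower the growth signal relative to DMSO meaning cytotoxicity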
Outline: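 Real-time electrical impedance tracks 22Rv1 proliferation after continuous compound exposure (top 100 uM final, 1:4 steps, 8 concentrations). The 80 h area-under-curve serves as the cytotoxicity readout relative to DMSO.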

[5] = test system: frog Estrogen Receptor (ESR1), gene 398734; experiment: ATG_frER1_XSP1: Attagene TRANS-FACTORIAL Multi-Species (XSP1) HepG2 Assay for frog Estrogen Receptor (ESR1) (AID 2283777)
Outline: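 Human hepatoma HepG2 cells carried transiently transfected multiplexed Gal4-driven reporters and were exposed to test chemicals for 24 hours. Transcripts were quantified by fluorescent RT-PCR with capillary electrophoresis, referenced to DMSO.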

[6] = test system: zebrafish Estrogen Receptor (ESR2A), gene 317734; experiment: ATG_zfER2a_XSP1: Attagene TRANS-FACTORIAL Multi-Species (XSP1) HepG2 Assay for zebrafish Estrogen Receptor (ESR2A) (AID 2283778)
Outline: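 Cells were transfected, dosed for 24 h, then total RNA was isolated. After oligo(dT) reverse transcription, reporter sequences were amplified, FAM-labelled by primer extension, digested with HpaI and sized by capillary electrophoresis; DMSO served as baseline.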

[7] = target: chicken Estrogen Receptor (ESR1), ESR1 (gene 396099) (UniProt P06212); experiment: ATG_chERa_XSP1: Attagene TRANS-FACTORIAL Multi-Species (XSP1) HepG2 Assay for chicken Estrogen Receptor (ESR1) (AID 2283779)
Outline: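 Human liver HepG2, transient MRTU transfection (NR-Gal4 chimeras, GAL4-UAS reporters); 24 h compound exposure; 3 nM 6-alpha-fluorotestosterone in medium. Total RNA → RT-PCR → 6-FAM primer extension → HpaI → CE. Positive direction vs DMSO baseline.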

[8] = test system: turtle Estrogen Receptor (ESR1), gene 101933533; experiment: ATG_trERa_XSP1: Attagene TRANS-FACTORIAL Multi-Species (XSP1) HepG2 Assay for turtle Estrogen Receptor (ESR1) (AID 2283781)
Outline: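 Activity was taken as gain of reporter transcript over DMSO controls. HepG2 cells carrying GAL4-UAS-driven reporters were exposed for 24 h before RNA was extracted and reporter sequences were measured by fluorescence after capillary separation.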

[9] = target: Estrogen receptor beta (Homo sapiens) (UniProt Q92731); experiment: ATG_hERb_XSP1: Attagene TRANS-FACTORIAL Multi-Species (XSP1) HepG2 Assay for human Estrogen Receptor (ESR2) (AID 2283788)
Outline: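 Measured endpoint is transcriptional gain of signal from a GAL4-UAS reporter controlled by chimeric ERβ in HepG2 liver cells. Exposure lasts 24 h alongside 3 nM 6-alpha-fluorotestosterone, with DMSO as negative control.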

[10] = target: GAL4 Transcription Factor (Internal Marker), GAL4 (gene 855828) (UniProt P04386); experiment: ATG_GAL4_XSP1: Attagene TRANS-FACTORIAL Multi-Species (XSP1) HepG2 Assay for GAL4 Transcription Factor (Internal Marker) (AID 2283789)
Outline: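 HepG2 cells transiently transfected with multiplexed GAL4-UAS reporter units were exposed for 24 h with 3 nM 6-alpha-fluorotestosterone present. Reporter mRNA was quantified by RT-PCR, FAM labelling, HpaI digestion and capillary electrophoresis; background-control readout, gain-of-signal versus DMSO.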

[11] = ATG_M_06_XSP1: Attagene TRANS-FACTORIAL Multi-Species (XSP1) HepG2 Assay for M06 Transcription Factor (Internal Marker) (AID 2283790)
Outline: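 Transfected HepG2 multi-reporter system treated 24 h in the presence of 3 nM 6-alpha-fluorotestosterone. The M06 internal marker transcript was quantified by RT-PCR with capillary electrophoresis as a background control, and gain of signal was scored versus DMSO.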

[12] = ATG_M_61_XSP1: Attagene TRANS-FACTORIAL Multi-Species (XSP1) HepG2 Assay for M61 Transcription Factor (Internal Marker) (AID 2283797)
Outline: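 HepG2 cells transiently transfected with multiplexed GAL4-driven reporter units, dosed 24 h with 3 nM 6-alpha-fluorotestosterone present. Reporter mRNA quantified by RT-PCR, 6-FAM labelling, HpaI digestion and capillary electrophoresis; internal-marker background control, gain of signal versus DMSO.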

[13] = target: Peroxisome proliferator-activated receptor gamma (Homo sapiens) (UniProt P37231); experiment: ATG_hPPARg_XSP1: Attagene TRANS-FACTORIAL Multi-Species (XSP1) HepG2 Assay for human Peroxisome Proliferator-activated Receptor gamma (PPARg) (AID 2283800)
Outline: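 HepG2 cells transiently transfected with GAL4-UAS reporter units carrying chimeric NR-Gal4 proteins; 3 nM 6-alpha-fluorotestosterone present. After 24 h dosing, reporter mRNA quantified by RT-PCR and capillary electrophoresis; gain of signal relative to DMSO.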

[14] = target: Nuclear receptor subfamily 1 group I member 2 (Mus musculus) (UniProt O54915); experiment: ATG_mPXR_XSP1: Attagene TRANS-FACTORIAL Multi-Species (XSP1) HepG2 Assay for mouse Pregnane X Receptor (PXR) (AID 2283803)
Outline: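 Transiently transfected HepG2 cells expressing a receptor-Gal4 chimera drive a GAL4-UAS reporter; 3 nM 6-alpha-fluorotestosterone included. Reporter mRNA read 24 h post-dose by RT-PCR and capillary electrophoresis; gain of signal relative to DMSO.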

[15] = ACEA_AR_agonist_AUC_viability: ACEA Biosciences xCELLigence Real-Time Cell Analysis on Androgen Receptor Agonism for Viability (AID 2283775);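 as to AC50: viability read 80 hours after compound addition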
Outline: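 Real-time impedance tracking of 22Rv1 growth, readings every 5 min for 5 h then hourly; area-under-curve viability endpoint at 80 hours, relative to DMSO. Compounds at eight concentrations, 1:4 steps, top 100 uM, n = 2.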

[16] = ACEA_ER_AUC_viability: ACEA Biosciences xCELLigence Real-Time Cell Analysis on Estrogen Receptor Agonism for Viability (AID 2283782);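 also: hit means loss of impedance signal meaning reduced cell growth or viability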
Outline: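 T-47D; phenol red-free RPMI1640 + 10% CS-FBS; 8 conc., 1:4 serial, max 100 uM final, ≤0.5% DMSO; n = 2; continuous exposure; impedance monitored to 80 h post-dose; AUC vs DMSO.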

AR (gene 367) [17] = target: AR (gene 367) (UniProt P10275); experiment: ACEA_AR_agonist_80hr: ACEA Biosciences xCELLigence Real-Time Cell Analysis on Androgen Receptor Agonism for Proliferation (AID 2283783);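 also: hits increase impedance growth signal above DMSO baseline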
Outline: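 Androgen-driven proliferation in 22Rv1 cells is tracked as electrical impedance, taken 80 h after continuous exposure to compound (eight concentrations, 1:4 steps, maximum 100 uM final). Activity is fitted in the positive direction with DMSO as baseline.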

AR (gene 367) [18] = target: AR (gene 367) (UniProt P10275); experiment: ACEA_AR_antagonist_80hr: ACEA Biosciences xCELLigence Real-Time Cell Analysis on Androgen Receptor Antagonism for Proliferation (AID 2283787);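 also: 22Rv1 human prostate cancer cells with growth followed by electrical impedance; hits lower the impedance growth signal relative to DMSO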
Outline: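 Growth-kinetic antagonist readout in 22Rv1 cells, taken 80 h after continuous compound exposure. Activity fitted as signal loss relative to DMSO negative control.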

[19] = STM_H9_NormalizedViability: Cytotoxicity Assessment at 120 hours in the Stemina devTOX quickPredict H9 human embryonic stem cell (hESC)-based Assay (AID 2283784)
Outline: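 Pluripotent H9 hESCs were exposed, with chemical and media replaced every 24 h. Viability was read by CellTiter-Fluor fluorescence, background-corrected and normalized to the 0.1% DMSO neutral control per plate. Loss of signal was fitted.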

Chain of AR (gene 367) (P10275 whole entry, looked up): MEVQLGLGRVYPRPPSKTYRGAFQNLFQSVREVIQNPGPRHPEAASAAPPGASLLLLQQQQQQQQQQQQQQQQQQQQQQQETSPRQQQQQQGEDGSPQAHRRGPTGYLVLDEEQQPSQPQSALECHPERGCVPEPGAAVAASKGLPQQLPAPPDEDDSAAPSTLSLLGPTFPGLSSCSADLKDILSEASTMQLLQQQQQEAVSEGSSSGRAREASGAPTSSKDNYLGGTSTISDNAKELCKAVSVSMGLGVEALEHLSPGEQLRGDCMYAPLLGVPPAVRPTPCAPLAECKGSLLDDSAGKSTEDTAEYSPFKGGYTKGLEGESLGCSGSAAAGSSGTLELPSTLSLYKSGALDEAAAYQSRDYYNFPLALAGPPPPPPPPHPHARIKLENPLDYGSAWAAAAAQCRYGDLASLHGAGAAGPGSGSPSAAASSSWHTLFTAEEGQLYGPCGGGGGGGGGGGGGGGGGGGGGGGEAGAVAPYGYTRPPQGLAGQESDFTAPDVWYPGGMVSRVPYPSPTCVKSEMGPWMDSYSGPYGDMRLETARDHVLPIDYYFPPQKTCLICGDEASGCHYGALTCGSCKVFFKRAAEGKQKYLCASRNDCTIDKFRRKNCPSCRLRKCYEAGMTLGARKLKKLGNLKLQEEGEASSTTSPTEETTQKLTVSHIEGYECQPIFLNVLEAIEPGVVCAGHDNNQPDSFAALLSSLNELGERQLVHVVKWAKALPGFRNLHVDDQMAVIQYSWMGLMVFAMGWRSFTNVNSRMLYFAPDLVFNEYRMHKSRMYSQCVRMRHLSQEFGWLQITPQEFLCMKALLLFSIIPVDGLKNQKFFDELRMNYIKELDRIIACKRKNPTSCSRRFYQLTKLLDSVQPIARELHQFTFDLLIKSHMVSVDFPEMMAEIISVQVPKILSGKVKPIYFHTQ
Chain of Luciferin 4-monooxygenase (Photinus pyralis) (P08659 whole entry, looked up): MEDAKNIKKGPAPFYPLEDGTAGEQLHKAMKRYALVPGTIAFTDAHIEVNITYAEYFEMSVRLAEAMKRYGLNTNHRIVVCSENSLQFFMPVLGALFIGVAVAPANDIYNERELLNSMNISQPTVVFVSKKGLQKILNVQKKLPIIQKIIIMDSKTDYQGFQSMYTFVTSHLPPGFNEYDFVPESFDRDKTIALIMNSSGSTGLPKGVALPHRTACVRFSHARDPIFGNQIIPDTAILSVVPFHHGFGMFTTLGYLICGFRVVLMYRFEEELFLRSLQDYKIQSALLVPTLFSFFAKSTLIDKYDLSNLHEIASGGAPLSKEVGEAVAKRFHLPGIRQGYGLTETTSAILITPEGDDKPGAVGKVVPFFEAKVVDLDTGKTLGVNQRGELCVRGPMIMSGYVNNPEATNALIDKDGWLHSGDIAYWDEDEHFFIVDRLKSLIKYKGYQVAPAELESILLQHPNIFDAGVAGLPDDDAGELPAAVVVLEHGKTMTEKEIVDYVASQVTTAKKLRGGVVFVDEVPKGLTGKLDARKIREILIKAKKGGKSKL
Chain of Nuclear receptor subfamily 1 group I member 2 (Mus musculus) (O54915 whole entry, looked up, the tested form may be a part): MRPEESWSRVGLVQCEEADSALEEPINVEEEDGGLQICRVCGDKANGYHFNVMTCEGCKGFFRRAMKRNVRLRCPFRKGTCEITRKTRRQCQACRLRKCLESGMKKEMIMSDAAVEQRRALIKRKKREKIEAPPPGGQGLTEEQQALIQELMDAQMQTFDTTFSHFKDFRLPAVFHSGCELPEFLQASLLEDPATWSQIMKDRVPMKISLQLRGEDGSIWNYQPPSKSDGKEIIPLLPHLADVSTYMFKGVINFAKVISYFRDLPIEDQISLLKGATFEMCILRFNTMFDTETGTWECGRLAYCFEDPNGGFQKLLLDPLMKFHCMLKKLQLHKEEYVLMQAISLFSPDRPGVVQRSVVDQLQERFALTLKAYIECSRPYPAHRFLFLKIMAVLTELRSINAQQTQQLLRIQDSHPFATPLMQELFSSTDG
Chain of Estrogen receptor beta (Homo sapiens) (Q92731 whole entry, looked up, the tested form may be a part): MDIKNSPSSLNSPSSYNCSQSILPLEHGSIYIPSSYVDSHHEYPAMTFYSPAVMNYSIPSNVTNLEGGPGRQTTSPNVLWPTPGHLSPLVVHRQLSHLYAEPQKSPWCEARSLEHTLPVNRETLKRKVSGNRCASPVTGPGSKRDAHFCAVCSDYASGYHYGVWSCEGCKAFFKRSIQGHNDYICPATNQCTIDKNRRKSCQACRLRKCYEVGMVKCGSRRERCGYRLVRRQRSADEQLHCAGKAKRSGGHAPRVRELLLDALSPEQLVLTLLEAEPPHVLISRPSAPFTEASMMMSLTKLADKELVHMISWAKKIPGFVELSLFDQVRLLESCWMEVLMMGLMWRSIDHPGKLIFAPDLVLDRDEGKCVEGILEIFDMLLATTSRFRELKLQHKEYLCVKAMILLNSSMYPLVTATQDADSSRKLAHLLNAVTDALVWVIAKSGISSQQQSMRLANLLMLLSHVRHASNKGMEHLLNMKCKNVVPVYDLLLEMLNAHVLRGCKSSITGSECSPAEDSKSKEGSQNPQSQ
Chain of chicken Estrogen Receptor (ESR1), ESR1 (gene 396099) (P06212 whole entry, looked up, the tested form may be a part): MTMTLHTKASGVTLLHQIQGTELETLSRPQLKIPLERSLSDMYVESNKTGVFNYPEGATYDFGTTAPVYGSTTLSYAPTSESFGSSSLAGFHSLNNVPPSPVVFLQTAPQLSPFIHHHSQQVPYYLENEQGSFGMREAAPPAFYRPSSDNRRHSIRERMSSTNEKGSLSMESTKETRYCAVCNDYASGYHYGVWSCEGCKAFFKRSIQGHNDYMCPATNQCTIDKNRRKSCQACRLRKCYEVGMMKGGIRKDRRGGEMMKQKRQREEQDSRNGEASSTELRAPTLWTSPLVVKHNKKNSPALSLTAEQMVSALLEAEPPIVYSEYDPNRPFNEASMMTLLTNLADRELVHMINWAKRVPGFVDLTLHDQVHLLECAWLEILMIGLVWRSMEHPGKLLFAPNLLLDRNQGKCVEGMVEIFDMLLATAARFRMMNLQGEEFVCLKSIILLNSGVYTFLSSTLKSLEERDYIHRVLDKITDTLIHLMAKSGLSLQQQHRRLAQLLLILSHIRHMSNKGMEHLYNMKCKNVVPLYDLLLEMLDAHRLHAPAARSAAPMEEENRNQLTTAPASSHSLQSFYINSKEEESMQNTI
Chain of Peroxisome proliferator-activated receptor gamma (Homo sapiens) (P37231 whole entry, looked up, the tested form may be a part): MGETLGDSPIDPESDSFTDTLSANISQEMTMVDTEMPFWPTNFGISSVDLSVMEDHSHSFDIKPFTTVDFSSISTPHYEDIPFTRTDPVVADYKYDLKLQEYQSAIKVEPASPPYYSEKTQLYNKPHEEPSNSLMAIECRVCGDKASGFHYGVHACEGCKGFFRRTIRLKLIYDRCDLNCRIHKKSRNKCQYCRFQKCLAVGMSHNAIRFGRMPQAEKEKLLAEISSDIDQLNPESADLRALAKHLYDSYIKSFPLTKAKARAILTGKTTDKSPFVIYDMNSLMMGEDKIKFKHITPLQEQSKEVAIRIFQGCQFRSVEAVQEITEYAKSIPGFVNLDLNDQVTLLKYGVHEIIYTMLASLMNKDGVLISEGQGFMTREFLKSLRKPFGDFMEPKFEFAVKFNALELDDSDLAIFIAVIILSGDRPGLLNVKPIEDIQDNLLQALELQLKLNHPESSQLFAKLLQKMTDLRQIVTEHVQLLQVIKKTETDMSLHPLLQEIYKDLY
Chain of GAL4 Transcription Factor (Internal Marker), GAL4 (gene 855828) (P04386 whole entry, looked up, the tested form may be a part): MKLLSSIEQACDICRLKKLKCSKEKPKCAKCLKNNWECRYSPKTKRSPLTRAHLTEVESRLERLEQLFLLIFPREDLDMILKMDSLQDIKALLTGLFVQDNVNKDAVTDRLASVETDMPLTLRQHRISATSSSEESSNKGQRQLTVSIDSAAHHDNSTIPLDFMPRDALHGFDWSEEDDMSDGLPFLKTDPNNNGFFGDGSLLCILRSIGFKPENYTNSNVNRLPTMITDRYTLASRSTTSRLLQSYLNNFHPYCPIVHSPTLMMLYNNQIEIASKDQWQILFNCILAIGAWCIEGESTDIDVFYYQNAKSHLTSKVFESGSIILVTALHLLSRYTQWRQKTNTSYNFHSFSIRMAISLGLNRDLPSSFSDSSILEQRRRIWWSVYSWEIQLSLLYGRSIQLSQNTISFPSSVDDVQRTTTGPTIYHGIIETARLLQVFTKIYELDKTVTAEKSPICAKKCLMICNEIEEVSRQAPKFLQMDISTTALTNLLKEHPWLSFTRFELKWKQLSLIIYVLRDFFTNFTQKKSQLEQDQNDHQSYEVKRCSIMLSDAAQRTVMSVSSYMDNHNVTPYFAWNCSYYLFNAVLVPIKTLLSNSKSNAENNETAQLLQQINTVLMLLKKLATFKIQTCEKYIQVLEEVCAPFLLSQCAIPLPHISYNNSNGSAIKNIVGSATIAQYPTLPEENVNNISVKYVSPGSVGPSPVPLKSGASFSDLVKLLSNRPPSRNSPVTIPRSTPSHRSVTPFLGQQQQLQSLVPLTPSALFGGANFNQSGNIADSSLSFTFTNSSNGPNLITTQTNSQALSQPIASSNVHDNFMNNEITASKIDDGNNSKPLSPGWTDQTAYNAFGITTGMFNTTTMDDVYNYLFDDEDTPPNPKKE

In the case of C[C@]12CC[C@@H]3c4ccc(O)cc4CC[C@H]3[C@@H]1C[C@@H](O)[C@@H]2O, the outcome [1] is reported as “inactive”, the AC50 [2] is reported as 0.0143 µM (active) and the AC50 [3] is reported as 0.0279 µM (active). The AC50 [4] was 1.16 µM (active), the AC50 [5] was 0.0279 µM (active) and the AC50 [6] was 0.0157 µM (active). For the same compound, the AC50 [7] was 0.0227 µM (active), the AC50 [8] was 0.0172 µM (active) and the AC50 [9] was 0.0105 µM (active). For the same compound, the outcome [10] was “inactive”, the outcome [11] was “inactive” and the outcome [12] was “inactive”. The outcome [13] was “inactive” and the outcome [14] was “inactive”.

In the case of CCCCCCc1ccc(N)cc1, the AC50 [1] is reported as 77.1 µM (active), the outcome [15] is reported as “inactive” and the outcome [4] is reported as “inactive”. The AC50 [16] was 50 µM (active), the outcome (AR (gene 367) [17]) was “inactive” and the outcome (AR (gene 367) [18]) was “inactive”.

In the case of CCCCC=O, the outcome [15] is reported as “inactive” and the outcome [4] is reported as “inactive”.

With CCc1ccccc1O the outcome [15] was “inactive”, the outcome [4] was “inactive” and the outcome [16] was “inactive”.

For CCc1cccc(CC)c1N(COC)C(=O)CS(=O)(=O)O, the outcome [1] was “inactive”.

For CC(C)[C@@H]1CC[C@@H](C)C[C@H]1O, the outcome [15] was “inactive”, the AC50 [4] was 0.541 µM (active) and the outcome [16] was “inactive”. The AC50 (AR (gene 367) [18]) was 0.48 µM (active).

For O=C1OC2(c3ccccc31)c1cc(I)c(O)c(I)c1Oc1c2cc(I)c(O)c1I, the AC50 [1] was 6.41 µM (active), the AC50 [16] was 18.5 µM (active) and the outcome [16] was “inactive”.

In the case of CCCCc1ccc2ccccc2c1S(=O)(=O)O, the AC50 [15] is reported as 3.3 µM (active), the outcome [4] is reported as “inactive” and the outcome [16] is reported as “inactive”. For the same compound, the outcome (AR (gene 367) [18]) was “inactive”.

For CCCCCCCCCCCC(=O)O, the outcome [15] was “inactive” and the outcome [4] was “inactive”.

With CCCCCCCCCCCC the outcome [1] was “inactive”, the outcome [15] was “inactive” and the AC50 [16] was 50 µM (active) and 40.4 µM (active).

In the case of CCC(C)c1ccccc1O (centres undefined), the outcome [15] is reported as “inactive”, the outcome [4] is reported as “inactive” and the AC50 [16] is reported as 79.7 µM (active).

With NC(=NCCCCCCN=C(N)/N=C(\N)Nc1ccc(Cl)cc1)/N=C(\N)Nc1ccc(Cl)cc1 the AC50 [15] was 10.5 µM (active), the AC50 [4] was 10.6 µM (active) and the AC50 [16] was 8.38 µM (active) and 9.06 µM (active). The outcome (AR (gene 367) [17]) was “inactive” and the AC50 (AR (gene 367) [18]) was 9.25 µM (active).

In the case of NCCN, the outcome [15] is reported as “inactive”, the outcome [4] is reported as “inactive” and the outcome [16] is reported as “inactive”.

For Cc1cc(C(C)(C)C)c(O)c(C(C)(C)C)c1, the outcome [1] was “inactive”, the outcome [15] was “inactive” and the AC50 [4] was 0.144 µM (active). For the same compound, the AC50 [16] was 79.4 µM (active).

With NS(=O)(=O)O the outcome [15] was “inactive”, the outcome [4] was “inactive” and the outcome [16] was “inactive”.

For Cc1[nH]nc2c1N=C(c1ccccc1Cl)c1cc([N+](=O)[O-])ccc1N2, the AC50 [1] was 44.6 µM (active), the AC50 [15] was 1.75 µM (active) and the AC50 [4] was 2.04 µM (active). For the same compound, the AC50 [19] was 1.99 µM (active).
